NR2F2 inh = blocks human COUP-TFII nuclear receptor; HEK293T NGFI-A luciferase reporter, luminescence; AID 686940; P24468; 0.7% of 370,000 active; inhibition, % at 8.6 µM;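 active = inhibition above a per-plate cutoff, mean inhibition of test wells between control levels plus 3 SD, cut at about 38% in these data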;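 note: cells cotransfected with COUP-TFII expression vector driving the NGFI-A reporter; 0% = median of COUP-TF2 test wells and 100% = reporter-only cells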
SRC1 inh = inhibits human SRC1 coactivator; Q15788; HEK293 GAL4-SRC1 luciferase reporter, luminescence; inhibition, % at 3.6 µM; 0.12% of 360,000 active; AID 588354;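 active = inhibition above the campaign mean plus 3 SD, with each screening campaign given its own cutoff, cut at about 60% in these data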;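 note: 0% = DMSO treated cells and 100% = gossypol at 36 µM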
LRH-1 inv ag = suppresses constitutive activity of human LRH-1. O00482. HEK293T StAR-luciferase reporter, LRH-1 transfected, 24 h. inhibition, % at 3.6 µM. 0.13% of 360,000 active. AID 602396;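 active = inhibition above the mean inhibition of all tested compounds plus 3 SD, cut at about 73% in these data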;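 note: 0% = DMSO wells and 100% = reporter-only cells lacking LRH-1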
NCOA3 inh = human NCOA3 inhibition; AID 588352; HEK293 GAL4-SRC3 luciferase reporter, luminescence; 0.17% of 360,000 active; Q9Y6Q9; inhibition, % at 3.6 µM;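 active = inhibition above a per-campaign cutoff, the mean of all compounds plus 3 SD, cut at about 60% in these data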;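 note: 0% = DMSO-treated cells and 100% = gossypol-treated cells at 36 µM; higher means less SRC3-driven luciferase light from the GAL4 reporter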
Target sequence (Q9Y6Q9 whole entry, looked up, the tested form may be a part): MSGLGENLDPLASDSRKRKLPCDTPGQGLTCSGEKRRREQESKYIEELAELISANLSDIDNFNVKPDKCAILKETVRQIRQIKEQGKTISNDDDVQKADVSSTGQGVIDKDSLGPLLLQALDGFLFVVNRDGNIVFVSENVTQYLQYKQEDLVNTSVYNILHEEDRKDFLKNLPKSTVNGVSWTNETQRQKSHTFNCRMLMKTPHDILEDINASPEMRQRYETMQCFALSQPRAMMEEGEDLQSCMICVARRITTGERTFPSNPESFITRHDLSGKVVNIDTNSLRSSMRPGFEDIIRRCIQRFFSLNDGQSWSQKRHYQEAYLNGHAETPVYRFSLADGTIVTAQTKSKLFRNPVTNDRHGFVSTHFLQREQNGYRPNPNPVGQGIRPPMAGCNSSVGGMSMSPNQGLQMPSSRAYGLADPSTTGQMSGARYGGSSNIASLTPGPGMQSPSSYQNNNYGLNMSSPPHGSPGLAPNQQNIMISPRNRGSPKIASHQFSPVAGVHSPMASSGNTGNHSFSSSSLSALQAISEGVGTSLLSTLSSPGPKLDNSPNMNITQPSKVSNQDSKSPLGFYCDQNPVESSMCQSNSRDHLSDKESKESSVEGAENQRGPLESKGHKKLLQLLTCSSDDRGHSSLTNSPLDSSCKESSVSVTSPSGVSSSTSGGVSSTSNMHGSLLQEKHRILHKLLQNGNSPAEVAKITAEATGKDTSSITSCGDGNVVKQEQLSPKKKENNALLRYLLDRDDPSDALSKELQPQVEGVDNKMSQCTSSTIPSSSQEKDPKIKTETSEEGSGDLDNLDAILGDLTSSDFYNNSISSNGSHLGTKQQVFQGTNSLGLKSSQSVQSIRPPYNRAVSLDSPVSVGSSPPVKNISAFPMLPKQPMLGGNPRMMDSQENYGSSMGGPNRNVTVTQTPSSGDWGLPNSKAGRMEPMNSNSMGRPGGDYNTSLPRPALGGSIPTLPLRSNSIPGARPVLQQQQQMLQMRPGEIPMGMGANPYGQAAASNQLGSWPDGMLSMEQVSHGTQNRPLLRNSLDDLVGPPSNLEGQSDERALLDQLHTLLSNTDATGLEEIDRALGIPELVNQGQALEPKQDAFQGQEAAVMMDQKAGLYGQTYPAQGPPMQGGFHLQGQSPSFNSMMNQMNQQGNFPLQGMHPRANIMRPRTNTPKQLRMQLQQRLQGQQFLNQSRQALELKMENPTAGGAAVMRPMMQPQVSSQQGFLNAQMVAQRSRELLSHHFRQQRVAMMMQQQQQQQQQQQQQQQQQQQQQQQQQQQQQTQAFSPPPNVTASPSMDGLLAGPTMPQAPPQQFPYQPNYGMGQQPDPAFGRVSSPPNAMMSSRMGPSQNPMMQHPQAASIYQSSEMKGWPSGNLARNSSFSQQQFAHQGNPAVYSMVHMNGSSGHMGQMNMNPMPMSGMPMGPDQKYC
Gli-Sufu antag = blocks Gli-Sufu signaling in a luciferase reporter; Sufu-KO-LIGHT fibroblasts, Gli luciferase reporter luminescence; inhibition, % at 5 µM; 0.74% of 340,000 active;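 active = inhibition above about 55%, limit read from the data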;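 note: 0% = DMSO-treated cells and 100% = wells with medium but no cells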
SRC2 inh = human SRC2 (NCOA2) inhibition. Q15596. HEK293 GAL4-SRC2 luciferase reporter, luminescence. inhibition, % at 9 µM. 0.17% of 370,000 active. AID 651957;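 active = inhibition above the mean inhibition of all tested compounds plus 3 SD, set per campaign, cut at about 52% in these data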;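 note: 0% = DMSO treated cells and 100% = cells given Gossypol at 36 µM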
Gli-Sufu confirm = confirmation of Gli-SUFU pathway antagonists; 40% of 2,500 active; shares compounds with Gli-Sufu antag; AID 602428; Sufu-KO-LIGHT cells, Gli luciferase reporter, luminescence; inhibition, % at 5 µM;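 active = mean inhibition at 5 µM reaching about 45%, limit read from the data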;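 note: plate controls were DMSO-treated cells for no effect and wells lacking cells for full effect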
SufuKO cytotox = cytotoxic in Gli-SUFU antagonist counter-screen. 32% of 2,500 active. shares compounds with Gli-Sufu antag. cytotoxicity, % at 5 µM. Sufu-KO-LIGHT cells cytotoxicity, ATP luminescence;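 active = mean cytotoxicity at 5 µM above about 25%, limit read from the data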;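 note: cells exposed to compound overnight for roughly 16 to 18 hours; plate controls were DMSO wells with cells for no effect and medium without cells for full effect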
Wnt3a counter = counter-screen for Gli-SUFU antagonists: Wnt3a reporter inhibition; shares compounds with Gli-Sufu antag; Wnt-LIGHT cells, Wnt3a-driven luciferase reporter, luminescence; inhibition, % at 6.25 µM; 20% of 2,500 active; AID 651995;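 active = mean inhibition above about 25%, limit read from the data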
Active calls of the source: *; x = no result given. An excerpt weighted towards active compounds, which were near 1.2% of everything screened.

SMILES | NR2F2 inh | SRC1 inh | LRH-1 inv ag | NCOA3 inh | Gli-Sufu antag | SRC2 inh | Gli-Sufu confirm | SufuKO cytotox | Wnt3a counter
Cc1c(C(=O)NCc2cccc(Cl)c2)sc(=O)n1Cc1ccc(C(=O)N(C)C)cc1 | 27.0 | -5.7 | -20.7 | 4.0 | x | 7.3 | x | x | x
O=c1c2ccccc2nc(N/N=C/c2ccc(O)cc2)n1O | -3.8 | -38.6 | -55.3 | -57.5 | -50.6 | -34.0 | x | x | x
CN(c1ccc(Cl)cc1)c1cc(=O)n(C)c2ccccc12 | -27.2 | 5.0 | -15.3 | 26.6 | 22.6 | -39.1 | x | x | x
CCc1ccc(-n2ncc(Cl)c(Oc3ccc(OC)cc3)c2=O)cc1 | -16.5 | x | x | x | x | x | x | x | x
CN(C)S(=O)(=O)c1ccc2oc(SCC(N)=O)nc2c1 | -0.7 | 9.1 | 10.7 | 15.5 | 67.3* | -3.2 | 12.2 | 7.4 | -2.6
Cc1cc(C)nc(N/N=C2/CCCC/C2=C\c2ccccc2)n1 | -19.0 | -2.4 | -23.8 | 22.5 | 74.1* | -8.1 | 30.2 | 2.7 | -4.1
Cc1nc2cccc(C)n2c(=O)c1Cl | -1.7 | 0.2 | -1.1 | 12.4 | 55.7* | 20.0 | 10.0 | 15.6 | 7.2
CCn1nc(C(=O)OCC(=O)c2cc(C)n(Cc3cccs3)c2C)c2ccccc2c1=O | -28.4 | -25.9 | -11.3 | -38.9 | 0.3 | -43.8 | x | x | x
O=c1cc(N2CCN(c3cccc(Cl)c3Cl)CC2)[nH]c(=O)n1C1CCCCC1 | -2.2 | x | x | x | x | x | x | x | x
Cn1c(=O)c2ccccc2n(Cc2cccc(F)c2)c1=O | 20.2 | 9.8 | 7.2 | -7.2 | 53.6 | 2.5 | 27.4 | 2.9 | -0.2
C[C@@H]1COc2cc(N3CCCC3)ccc2S(=O)(=O)N1 | -1.8 | x | x | x | x | -12.9 | x | x | x
O=C(COc1ccc(Cl)cc1Cl)NC(=S)N1CCCc2ccccc21 | 15.2 | -1.4 | -20.2 | 5.2 | 53.1 | -21.2 | 14.3 | 22.0 | 17.1
CCC(NC(=O)NCc1ccccc1)(C(F)(F)F)C(F)(F)F | -1.2 | -12.2 | -18.8 | 9.8 | 51.6 | 6.8 | 9.3 | 27.3* | -11.9
C/C(=N\NC(=O)C(=O)Nc1cccc(Cl)c1)c1ccncc1 | -1.1 | -18.8 | -7.4 | 14.2 | 61.0* | 0.8 | 59.5* | 35.0* | 13.2
CC1CN(S(=O)(=O)c2ccc(C(=O)Nc3nc(-c4cc5ccccc5o4)cs3)cc2)CC(C)O1 (stereo not drawn) | 5.9 | -0.8 | 6.5 | -0.9 | 75.4* | 18.7 | 79.4* | 23.7 | 30.1*
COC(=O)C[C@@H]1CC[C@H]2[C@@H](COc3ccc(NC(=O)Nc4ccccc4C)cc3C(=O)N2C)O1 | -23.1 | x | x | x | x | 0.4 | x | x | x
O=C(NCc1ccccc1)[C@@H]1CCCN1C(=O)[C@H]1CCCN1C(=O)c1ccccc1Cl | -2.6 | x | x | x | x | -35.0 | x | x | x
CN1/C(=C\C(=O)COC(=O)Cn2nnc(-c3ccccc3)n2)C(C)(C)c2ccccc21 | 10.2 | 8.8 | 2.8 | 15.0 | 71.3* | 30.2 | 68.4* | 42.7* | 33.9*
Cc1cc2cc(CCNC(=O)c3ccc(Br)o3)c(=O)[nH]c2cc1C | 12.5 | -1.1 | -15.0 | -14.1 | 95.6* | -10.6 | 9.9 | 3.1 | 29.1*
Cc1cccc(OCCn2cc(/C=N/NC(=O)c3ccncc3)c3ccccc32)c1 | 4.8 | 11.8 | -11.7 | 1.1 | 96.2* | -17.0 | 26.7 | 28.7* | -13.2
COc1ccc(-c2cn[nH]c2-c2ccc(OCc3ccccc3)cc2O)cc1 | 7.4 | 17.3 | 11.3 | 23.4 | 1.6 | 20.2 | x | x | x
CCCCN1CCS(=O)(=O)N(Cc2ccc(Cl)cc2)C(C(=O)OC)C1 (stereo not drawn) | 1.7 | x | x | x | x | -1.4 | x | x | x
O=S(=O)(NCc1cccs1)c1ccc(Br)cc1 | 6.0 | 5.5 | 3.4 | 9.4 | 2.5 | 15.1 | x | x | x
Cc1cc(C(=O)CSc2nnc(N)s2)c(C)n1Cc1cccs1 | -21.8 | -82.8 | -128.2 | -97.6 | -37.8 | -2.3 | x | x | x
Cn1c(/C=C/c2ccc([N+](=O)[O-])o2)nc2ccccc2c1=O | x | -18.8 | 13.0 | 19.0 | 82.1* | x | x | x | x
SMILES | NR2F2 inh | SRC1 inh | LRH-1 inv ag | NCOA3 inh | Gli-Sufu antag | SRC2 inh | Gli-Sufu confirm | SufuKO cytotox | Wnt3a counter
COc1ccccc1-c1noc(CCCC(=O)NC2CCCC2)n1 | -0.1 | -5.7 | 12.6 | -5.3 | 23.9 | -10.0 | x | x | x
C[C@@H]1COc2cc(NCCO)ccc2S(=O)(=O)N1 | -8.3 | x | x | x | x | 11.7 | x | x | x
COc1c(Cl)ccc(Cl)c1C(=O)NCc1ccco1 | -9.8 | 13.1 | 10.9 | 10.9 | 51.1 | 7.2 | 14.1 | 1.8 | 2.8
CC(=O)c1ccc(NC(=O)c2ccc(C)c(S(=O)(=O)N3CCOCC3)c2)cc1 | -1.4 | -4.7 | -11.6 | 10.2 | -3.3 | 10.8 | x | x | x
Cc1ccc(N=CC2=C(O)CC(c3ccc(Cl)cc3)CC2=O)cc1 (stereo not drawn) | 1.8 | -3.2 | -0.3 | 8.4 | 52.7 | 10.4 | 26.2 | 9.9 | 20.0
CCCCc1c(-c2ccccc2OC)ncn1Cc1c(F)cccc1F | 0.3 | x | x | x | x | -11.2 | x | x | x
COc1cccc(CNC(=O)[C@H]2CCCN2C(=O)[C@H]2CCCN2C(=O)c2c(F)cccc2F)c1 | 2.3 | x | x | x | x | 5.0 | x | x | x
Cc1ccc2oc(-c3cccc(NC(=S)NC(=O)c4cccs4)c3)nc2c1 | -28.4 | -24.4 | -18.7 | -25.2 | -12.3 | -29.2 | x | x | x
Cc1oc(-c2ccc3c(c2)OCCO3)cc1C(=O)NCC(=O)O | -26.1 | -16.7 | -33.5 | 0.5 | -5.1 | -32.2 | x | x | x
CCCCOCCCNC(=O)C[C@H]1C[C@@]2(C(=O)OC)C(=C[C@H](C(C)(C)C)O[C@@H]2C)N(Cc2ccccc2)C1=O | -5.1 | x | x | x | x | 5.0 | x | x | x
O=C(Nc1ccc(C(=O)NC2CCCCC2)cc1)c1cccnc1 | 1.8 | -14.1 | 7.2 | -10.2 | 55.0* | -9.2 | 31.2 | 2.7 | -6.6
CNc1cccnc1C=NNC(N)=S | -10.6 | 79.8* | 49.4 | 80.4* | 84.5* | 34.1 | x | x | x
O=[N+]([O-])c1cccc(COc2ccc(CO)cc2)c1 | -33.2 | x | x | x | x | -19.0 | x | x | x
COC(=O)Nc1cc(C)nc2ccccc12 | -2.6 | 4.8 | 16.6 | 13.5 | -4.0 | -9.7 | x | x | x
COc1cc(OC)cc(C(=O)NCC2CCN(C(=O)C(=O)c3cccs3)CC2)c1 | -11.8 | x | x | x | x | 34.2 | x | x | x

Screening data as filed in PubChem BioAssay.
